About 83,000 compounds went through this panel and 20% of them were active in at least one assay; those are over-represented in the sample as a whole.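 Method: cells in 96-well plates; compound added at one concentration; 48 h incubation; percent growth measured; values under 10 scored active.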 Unmarked numbers belong to inactive results. Active and inactive are the calls of the source.

The test system of one test is MDA-MB-435 melanoma. As to the kind of experiment: NCI-60 one-dose screen, 48 h (100 = growth as untreated, 0 = no growth, -100 = all killed). To be noted: 10 µM unless noted.
`COc1cc(Cn2c(SCCC(=O)Nc3ccc(F)cc3)nc3ccccc3c2=O)cc(OC)c1OC`: the growth is 106%.
Still for that read-out and setting: in the case of `O=C(O)c1cn(C2CC2)c2cc(N3CCN(S(=O)(=O)c4ccc(Cl)c(Cl)c4)CC3)c(F)cc2c1=O` it was 13%; in that of `COc1cc(NCCCN=C(N)NC(N)=NC(C)C)c2ncccc2c1`, 96.9%.
`O=C(O)c1cccc([N+](=O)[O-])c1/C=C/c1ccccc1`: the growth is 105%.
In the case of `NC(CC(N)C(=O)O)C(=O)O` (stereo unspecified), the growth is 103%.
With `O=C(O)c1ccc(-n2c(=O)c3ccccc3c3ccccc3c2=O)cc1`, the growth is 103%.
Still for that read-out and setting: in the case of `COc1cc(Cn2c(SCC(=O)Nc3ccc(Cl)cc3)nc3ccccc3c2=O)cc(OC)c1OC` it was 69.8%; in that of `CN(C)c1ncc(-c2ccc(C(F)(F)F)cc2)c(NC2CCCCCC2)n1`, 65.4%.
On the same count and under the same terms, in the case of `Nc1c(C(=O)Nc2ccccc2)sc2nc3c(cc12)CCCCC3` it was -50.7% (active); in that of `CCn1cc(C(=O)O)c(=O)c2cc(F)c(N3CCN(S(=O)(=O)c4c(C)cc(C)cc4C)CC3)cc21`, 89.1%; in that of `CCn1cc(C(=O)O)c(=O)c2cc(F)c(N3CCN(S(=O)(=O)c4ccc(Cl)cc4Cl)CC3)cc21`, 12.8%.
On the same count and under the same terms, in the case of `COC12CC(=O)C(C(C)=O)=C(O)C1(C)c1c(O)c(C)c(O)c(C(C)=O)c1O2` (stereo unspecified) it was 87.3%; in that of `CCCC(C(=O)OCC)C(C)OC(=O)OCC` (stereo unspecified), 101%.
As for `NC(=O)NC(=O)/C=C/C(=O)OCCCl`, the growth was 101%.
Consider `Cc1ccc(C2=NN(c3ccc(S(=O)(=O)NC(=O)NCc4ccccc4)cc3)C(c3ccc(N(C)C)cc3)C2)c(C)c1` (stereo unspecified), for which the growth is 1% (active).
Still for that read-out and setting: in the case of `COc1ccc(-c2cn[nH]c2-c2cc(OC)c3c(c2)OCO3)cc1` it was -55.4% (active).
With `CCCCCCCCCCCCNC(=S)N/N=C/c1ccc(Cl)c(Cl)c1`, the growth was 98.8%.
With `Oc1ccc(Cl)cc1-c1cc(-c2ccc(Cl)cc2)n[nH]1`, the growth is 84.9%.
For `COc1cc(NC(=O)CSc2nc3ccc(C)cc3c(=O)n2-c2ccccc2)cc(OC)c1OC`, the growth was 47.5%.
For `Clc1nc(-c2cccnc2)nc2sc3c(c12)CCCCCC3`, the growth is 97.3%.
In the case of `CCCCCCCCCCCCCCCCC(Br)C(=O)O` (stereo unspecified), the growth is 98.4%.
Consider `CCN(Cc1ccccc1)c1ccc(SC#N)cc1`, for which the growth is 98.6%.
As to `CCCCCC(=O)OCc1ccccc1`, the growth is 96.3%.
As for `COc1ccc(S(=O)(=O)N2CCN(c3cc4c(cc3F)c(=O)c(C(=O)O)cn4C3CC3)CC2)c(OC)c1`, the growth was 97.7%.
The same measure, in the same setting: in the case of `COc1cc2nc(N3CCC[C@@H](NC4=CC(=O)c5ccccc5C4=O)C3)nc(N)c2cc1OC` it was 64.7%.
Same read-out and setting: in the case of `COc1ccccc1CNCCCN1C(=O)c2ccc3c4c(ccc(c24)C1=O)C(=O)N(CCCNCCCCNCCCCN)C3=O` it was -59.7% (active); in that of `Cc1cc(C)c(S(=O)(=O)N2CCN(c3cc4c(cc3F)c(=O)c(C(=O)O)cn4C3CC3)CC2)c(C)c1`, 76.1%; in that of `COc1ccc(NC(=O)CSc2nc3ccccc3c(=O)n2-c2ccccc2C(F)(F)F)c(OC)c1OC`, 107%.
For the compound `CNC(C)=O`, the growth is 105%.
For the compound `CCN(CC)P(=O)(N(CC)CC)N(CCCSC/C=C(\C)CC/C=C(\C)CCC=C(C)C)CCCN1CCN(C)CC1`, the growth was 100%.
As for `COc1ccc(NC(=O)CSc2nc3ccc(Cl)cc3c(=O)n2-c2ccccc2C(F)(F)F)c(OC)c1OC`, the growth is 92.3%.
With `O=S(=O)(O)CCl`, the growth is 108%.
On the same count and under the same terms, in the case of `COc1ccc(OC)c(C(=O)c2oc3ccc(Br)cc3c2N)c1` it was -64.7% (active); in that of `COc1cc(NCCN=C(N)NC(N)=NC(C)C)c2ncccc2c1`, 103%; in that of `CC(=O)Nc1nc(C(=O)N2N=C(C)/C(=C/c3cccs3)C2=O)cs1`, 103%.
Turning to `CC(C)[C@H](CO)Nc1nc(Nc2ccc(C(=O)NCCNS(=O)(=O)c3cccc4c(N(C)C)cccc34)c(Cl)c2)c2ncn(C(C)C)c2n1`, the growth is 0.754% (active).
For the compound `CCn1cc(C(=O)O)c(=O)c2cc(F)c(N3CCN(S(=O)(=O)c4cccc5ccccc45)CC3)cc21`, the growth was 11.4%.
Consider `O=C1Nc2ccc(Br)cc2C1=N/C=c1\[nH]c(=O)/c(=C/c2ccc(Cl)cc2)s1`, for which the growth is 104%.

The test system of another test is SW-620 colon. The test is described as above. To be noted: 10 µM unless noted.
Turning to `COc1cc(Cn2c(SCCC(=O)Nc3ccc(F)cc3)nc3ccccc3c2=O)cc(OC)c1OC`, the growth is 97.9%.
On the same count and under the same terms, in the case of `O=C(O)c1cn(C2CC2)c2cc(N3CCN(S(=O)(=O)c4ccc(Cl)c(Cl)c4)CC3)c(F)cc2c1=O` it was 20.7%; in that of `COc1cc(NCCCN=C(N)NC(N)=NC(C)C)c2ncccc2c1`, 86.6%.
Take `O=C(O)c1cccc([N+](=O)[O-])c1/C=C/c1ccccc1`: the growth is 96.7%.
Same read-out and setting: in the case of `NC(CC(N)C(=O)O)C(=O)O` (stereo unspecified) it was 104%; in that of `O=C(O)c1ccc(-n2c(=O)c3ccccc3c3ccccc3c2=O)cc1`, 110%; in that of `COc1cc(Cn2c(SCC(=O)Nc3ccc(Cl)cc3)nc3ccccc3c2=O)cc(OC)c1OC`, 77.7%.
For `CN(C)c1ncc(-c2ccc(C(F)(F)F)cc2)c(NC2CCCCCC2)n1`, the growth is 58.1%.
As to `Nc1c(C(=O)Nc2ccccc2)sc2nc3c(cc12)CCCCC3`, the growth was 24.2%.
As to `CCn1cc(C(=O)O)c(=O)c2cc(F)c(N3CCN(S(=O)(=O)c4c(C)cc(C)cc4C)CC3)cc21`, the growth is 95.1%.
Same read-out and setting: in the case of `CCn1cc(C(=O)O)c(=O)c2cc(F)c(N3CCN(S(=O)(=O)c4ccc(Cl)cc4Cl)CC3)cc21` it was 16.4%; in that of `COC12CC(=O)C(C(C)=O)=C(O)C1(C)c1c(O)c(C)c(O)c(C(C)=O)c1O2` (stereo unspecified), 80.2%.
Consider `CCCC(C(=O)OCC)C(C)OC(=O)OCC` (stereo unspecified), for which the growth was 113%.
`NC(=O)NC(=O)/C=C/C(=O)OCCCl`: the growth was 102%.
Same read-out and setting: in the case of `Cc1ccc(C2=NN(c3ccc(S(=O)(=O)NC(=O)NCc4ccccc4)cc3)C(c3ccc(N(C)C)cc3)C2)c(C)c1` (stereo unspecified) it was 59.5%; in that of `COc1ccc(-c2cn[nH]c2-c2cc(OC)c3c(c2)OCO3)cc1`, 21.9%; in that of `CCCCCCCCCCCCNC(=S)N/N=C/c1ccc(Cl)c(Cl)c1`, 110%.
Regarding `Oc1ccc(Cl)cc1-c1cc(-c2ccc(Cl)cc2)n[nH]1`, the growth was 81%.
Turning to `COc1cc(NC(=O)CSc2nc3ccc(C)cc3c(=O)n2-c2ccccc2)cc(OC)c1OC`, the growth was 87.6%.
Take `Clc1nc(-c2cccnc2)nc2sc3c(c12)CCCCCC3`: the growth was 106%.
The same measure, in the same setting: in the case of `CCCCCCCCCCCCCCCCC(Br)C(=O)O` (stereo unspecified) it was 116%; in that of `CCN(Cc1ccccc1)c1ccc(SC#N)cc1`, 83.8%; in that of `CCCCCC(=O)OCc1ccccc1`, 98.1%.
Consider `COc1ccc(S(=O)(=O)N2CCN(c3cc4c(cc3F)c(=O)c(C(=O)O)cn4C3CC3)CC2)c(OC)c1`, for which the growth was 105%.
As to `COc1cc2nc(N3CCC[C@@H](NC4=CC(=O)c5ccccc5C4=O)C3)nc(N)c2cc1OC`, the growth is -60.6% (active).
`COc1ccccc1CNCCCN1C(=O)c2ccc3c4c(ccc(c24)C1=O)C(=O)N(CCCNCCCCNCCCCN)C3=O`: the growth is 2.99% (active).
As for `Cc1cc(C)c(S(=O)(=O)N2CCN(c3cc4c(cc3F)c(=O)c(C(=O)O)cn4C3CC3)CC2)c(C)c1`, the growth was 79.8%.
On the same count and under the same terms, in the case of `COc1ccc(NC(=O)CSc2nc3ccccc3c(=O)n2-c2ccccc2C(F)(F)F)c(OC)c1OC` it was 95.3%; in that of `CNC(C)=O`, 105%; in that of `CCN(CC)P(=O)(N(CC)CC)N(CCCSC/C=C(\C)CC/C=C(\C)CCC=C(C)C)CCCN1CCN(C)CC1`, 101%.
Take `COc1ccc(NC(=O)CSc2nc3ccc(Cl)cc3c(=O)n2-c2ccccc2C(F)(F)F)c(OC)c1OC`: the growth was 94%.
As for `O=S(=O)(O)CCl`, the growth is 103%.
`COc1ccc(OC)c(C(=O)c2oc3ccc(Br)cc3c2N)c1`: the growth is 16.2%.
The same measure, in the same setting: in the case of `COc1cc(NCCN=C(N)NC(N)=NC(C)C)c2ncccc2c1` it was 88.4%.
With `CC(=O)Nc1nc(C(=O)N2N=C(C)/C(=C/c3cccs3)C2=O)cs1`, the growth is 110%.
As to `CC(C)[C@H](CO)Nc1nc(Nc2ccc(C(=O)NCCNS(=O)(=O)c3cccc4c(N(C)C)cccc34)c(Cl)c2)c2ncn(C(C)C)c2n1`, the growth was 4.97% (active).
On the same count and under the same terms, in the case of `CCn1cc(C(=O)O)c(=O)c2cc(F)c(N3CCN(S(=O)(=O)c4cccc5ccccc45)CC3)cc21` it was 22.8%.
With `O=C1Nc2ccc(Br)cc2C1=N/C=c1\[nH]c(=O)/c(=C/c2ccc(Cl)cc2)s1`, the growth is 104%.

Source of the values: PubChem BioAssay (NCI).
